{"source": "PubChem BioAssay AID1878", "about": "(Sanford-Burnham Center for Chemical Genomics, 2009)", "note": "The whole screen tested about 1,000 compounds, of which about 200 (20%) were called active. Cut-off read from the data, not from the text of the source: active = inhibition above about 55%; inactive = the rest. Not all results are given here. Results with a measured potency or affinity are listed apart.", "data": [{"molecular_target": "Dual specificity protein phosphatase 3 (Homo sapiens) (UniProt P51452)", "sequence (P51452 whole entry, looked up)": "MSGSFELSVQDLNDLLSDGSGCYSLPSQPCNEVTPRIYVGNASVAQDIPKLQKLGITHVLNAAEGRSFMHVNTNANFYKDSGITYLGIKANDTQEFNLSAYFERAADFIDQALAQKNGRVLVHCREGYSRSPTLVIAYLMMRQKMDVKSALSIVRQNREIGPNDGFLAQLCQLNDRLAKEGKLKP", "test": "VHR1 phosphatase inhibitors, biochemical (AID 1878)", "details": "recombinant VHR phosphatase, fluorogenic substrate; at 13.3 µM; active compounds read high", "values": [{"smiles": "Cc1ccc(-n2nc3c(=O)n(CCCC(=O)NCc4ccco4)nc(C)c3c2C)cc1", "inhibition": "-4.7% (inactive)"}, {"smiles": "O=C1C(Cl)=C(N2CCOCC2)C(=O)N1c1ccccc1F", "inhibition": "-7.3% (inactive)"}, {"smiles": "CN(c1ccc(C(=O)N2CCCCC2)cc1)S(C)(=O)=O", "inhibition": "27% (inactive)"}, {"smiles": "O=C1Nc2ccccc2C1=Nc1ccc(F)cc1", "inhibition": "-4.5% (inactive)"}, {"smiles": "O=C(CSc1ccc([N+](=O)[O-])cn1)Nc1ccc2c(c1)OCO2", "inhibition": "-8.7% (inactive)"}, {"smiles": "CC1CC(C)CN(CCCNC(=O)Cn2cccc2C(=O)c2ccccc2)C1", "note": "(stereo unspecified)", "inhibition": "-12.8% (inactive)"}, {"smiles": "CC(C)C[C@H](NC(=O)C1CC(=O)N(c2ccc3c(c2)OCO3)C1)C(=O)NC1CCCC1", "note": "(stereo partly specified)", "inhibition": "-5% (inactive)"}, {"smiles": "COc1ccc2c(c1)c(=O)oc1c(C)c(OCc3cc(C(=O)O)oc3C)ccc12", "inhibition": "40.3% (inactive)"}, {"smiles": "COc1cccc(CNCCc2ccc3c(c2)OCO3)c1OC", "inhibition": "26.4% (inactive)"}, {"smiles": "CC1Cc2cc(-c3csc(N)n3)ccc2O1", "note": "(stereo unspecified)", "inhibition": "7.6% (inactive)"}, {"smiles": "CCOc1ccc(-n2c(SCC(=O)N3CCc4ccccc43)nnc2-c2c[nH]c3ccccc23)cc1", "inhibition": "83.6% (active)"}, {"smiles": "COc1ccc(C(=O)NCc2ccc(N3CCN(C)CC3)cc2)cc1", "inhibition": "21.1% (inactive)"}, {"smiles": "CCC(C)NC(=O)c1ccc(CSCc2ccc(Cl)cc2)o1", "note": "(stereo unspecified)", "inhibition": "-3.4% (inactive)"}, {"smiles": "Cc1ccccc1-c1nc(CS(=O)(=O)CC(=O)NCCCN2CC(C)CC(C)C2)c(C)o1", "note": "(stereo unspecified)", "inhibition": "28.9% (inactive)"}, {"smiles": "Cc1ccc(OCCCCN2CCCCC2)cc1", "inhibition": "6.5% (inactive)"}, {"smiles": "CCn1cc(C(=O)N2CCCC(N3CCN(c4cccc(C(F)(F)F)c4)CC3)C2)cn1", "note": "(stereo unspecified)", "inhibition": "-9% (inactive)"}, {"smiles": "CCC1CCCCN1CCCNC(=O)c1ccc2c(c1)NC(=O)CN2C", "note": "(stereo unspecified)", "inhibition": "-26.5% (inactive)"}, {"smiles": "O=C(C1CCN(S(=O)(=O)c2cccs2)CC1)N1CCc2ccccc2C1", "inhibition": "-7.4% (inactive)"}, {"smiles": "O=C(CSc1n[nH]c(-c2ccccc2O)n1)NC1CCCCC1", "inhibition": "2.6% (inactive)"}, {"smiles": "Cc1ccccc1OCCCN1CCOCC1", "inhibition": "2% (inactive)"}, {"smiles": "COc1ccc2c(c1)c(C(=O)N/N=C/c1ccc(OC)c(OC)c1)c(C)n2C", "inhibition": "-4.6% (inactive)"}, {"smiles": "CC(=O)c1ccc(S(=O)(=O)Nc2ccc(N3CCOCC3)cc2)cc1", "inhibition": "-2% (inactive)"}, {"smiles": "OC(COC(c1ccc(F)cc1)c1ccc(F)cc1)CN1CCCC(C(F)(F)F)C1", "note": "(stereo unspecified)", "inhibition": "-7.4% (inactive)"}, {"smiles": "CSCCC1NC(=S)N(Cc2ccccc2)C1=O", "note": "(stereo unspecified)", "inhibition": "-5.4% (inactive)"}, {"smiles": "COc1nc(C)cc(C)c1S(=O)(=O)c1ccccc1", "inhibition": "6.1% (inactive)"}, {"smiles": "Cc1ccc(S(=O)(=O)NC2CCCCCC2)cc1C(N)=O", "inhibition": "-4.2% (inactive)"}, {"smiles": "CCCN1CCC(=O)N([C@H](CSc2ccccc2)CC(C)C)CC1", "inhibition": "-3.5% (inactive)"}, {"smiles": "COC(=O)c1sccc1NC(=O)Nc1ccc(C)cc1C", "inhibition": "-7.1% (inactive)"}, {"smiles": "COc1ccc(OCC(=O)Nc2nc3c(s2)CCCC3)cc1", "inhibition": "1.9% (inactive)"}, {"smiles": "O=C(NC(=S)Nc1ccc(CN2CCCCC2)cc1)c1cccc(OCc2ccccc2)c1", "inhibition": "-29.4% (inactive)"}, {"smiles": "O=C(Nc1ccc(N2CCCCC2)cc1)c1ccc([N+](=O)[O-])o1", "inhibition": "14.3% (inactive)"}, {"smiles": "O=C(CNCCc1ccccc1)Nc1ccc(C(=O)N2CCCCC2)cc1", "inhibition": "3.1% (inactive)"}, {"smiles": "Cc1nc(C(C)NC(=O)c2ccc(OC3CCN(Cc4ccccn4)CC3)cc2)c(C)s1", "note": "(stereo unspecified)", "inhibition": "-8.5% (inactive)"}, {"smiles": "COc1ccc(Br)cc1/C=N/n1nnnc1N", "inhibition": "5.9% (inactive)"}, {"smiles": "CCOC(=O)NN=C1CCC(c2ccccc2)CC1", "note": "(stereo unspecified)", "inhibition": "-4.2% (inactive)"}, {"smiles": "COc1cc(OC)nc(Oc2cc(C=O)ccc2OC)n1", "inhibition": "19.7% (inactive)"}, {"smiles": "CCOc1ccccc1NC(=O)C1CCN(C(=O)c2cccs2)CC1", "inhibition": "-20.3% (inactive)"}, {"smiles": "COc1ccc(N=C2C(=O)Nc3ccc(C)c(Br)c32)cc1", "inhibition": "7.8% (inactive)"}, {"smiles": "CN1CCC(N(C)S(=O)(=O)c2ccc(Cl)cc2)CC1", "inhibition": "-9.6% (inactive)"}, {"smiles": "Cc1ccc(C)c(NC(=O)C(c2ccccc2)N2CCOCC2)c1", "note": "(stereo unspecified)", "inhibition": "6.5% (inactive)"}, {"smiles": "Cc1ccc(/C=C2/Sc3ccc(C(=O)NCc4ccccn4)cc3NC2=O)cc1", "inhibition": "93.9% (active)"}, {"smiles": "Cn1c(CNC(=O)CCNC(=O)c2cccc(Br)c2)cc(=O)n(C)c1=O", "inhibition": "-19.2% (inactive)"}, {"smiles": "O=S(=O)(c1ccccc1)N1CCn2c(nc3ccccc32)C1", "inhibition": "-0.8% (inactive)"}, {"smiles": "COCCN(CC1CCCN(C2Cc3ccccc3C2)C1)C(=O)CSC", "note": "(stereo unspecified)", "inhibition": "-11.6% (inactive)"}, {"smiles": "CCCc1c(C(=O)N/N=C(\\C)CCc2ccccc2)nnn1-c1nonc1N", "inhibition": "1.7% (inactive)"}, {"smiles": "Cc1cc(C)cc(NCc2cc(=O)oc3cc(C)c(O)cc23)c1", "inhibition": "8.5% (inactive)"}, {"smiles": "CC(NC(=O)C(=O)N1CCCCC1)C(c1cccs1)N1CCN(C)CC1", "note": "(stereo unspecified)", "inhibition": "-4.5% (inactive)"}, {"smiles": "CC(=O)c1cccc(CN2CCC(CO)(CCOc3ccccc3)CC2)c1", "inhibition": "-26.7% (inactive)"}, {"smiles": "CN(C)c1ccc(C(=S)N2CCN(Cc3ccccc3)CC2)cc1", "inhibition": "56.8% (active)"}, {"smiles": "CCC1CCCCN1CCCNS(=O)(=O)c1ccc2c(c1)oc(=O)n2C", "note": "(stereo unspecified)", "inhibition": "-1.5% (inactive)"}, {"smiles": "Cc1ccc(S(=O)(=O)N(C)C)cc1NC(=O)CN1CCCC1", "inhibition": "-0.5% (inactive)"}, {"smiles": "O=[N+]([O-])c1ccc(Oc2cccc3cccnc23)c(Cl)c1", "inhibition": "-14.5% (inactive)"}, {"smiles": "O=C(CCC(=O)c1ccc(F)cc1)NCc1ccccc1C(F)(F)F", "inhibition": "2.4% (inactive)"}, {"smiles": "COc1ccc(C2NC(=O)CCC2[N+](=O)[O-])cc1OC", "note": "(stereo unspecified)", "inhibition": "-5.6% (inactive)"}, {"smiles": "O=[N+]([O-])c1ccc(-c2nnc(S)n2-c2ccccc2)cc1", "inhibition": "-5.8% (inactive)"}, {"smiles": "NC(=O)c1ccc(NC(=O)CS(=O)(=O)c2cn(CC(=O)N3CCCC3)c3ccccc23)cc1", "inhibition": "-13.4% (inactive)"}, {"smiles": "CCOc1ccc(C(=O)OCC(=O)NCc2ccco2)cc1OCC", "inhibition": "3.1% (inactive)"}, {"smiles": "O=C(CCNC(=O)N1CC(=O)Nc2ccccc21)Nc1cccc(Cl)c1", "inhibition": "2% (inactive)"}, {"smiles": "CCN1CCN(C(CNS(=O)(=O)c2ccc(OC)c(C)c2)c2cccnc2)CC1", "note": "(stereo unspecified)", "inhibition": "-7.5% (inactive)"}, {"smiles": "COc1ccc2c(C)nc(N/C(N)=N/S(=O)(=O)c3ccc(C)cc3)nc2c1", "inhibition": "26.9% (inactive)"}, {"smiles": "CCOc1ccc(CCNC(=O)CS(=O)Cc2nc(-c3ccc(OC)c(OC)c3)oc2C)cc1OCC", "note": "(stereo unspecified)", "inhibition": "8.4% (inactive)"}, {"smiles": "COc1ccc(CCNC(=O)CCNC(=O)N2CC(=O)Nc3ccccc32)cc1OC", "inhibition": "-7.1% (inactive)"}, {"smiles": "CN(Cc1ccccn1)C(=O)C1CCC(=O)N(CCc2ccc(Cl)cc2)C1", "note": "(stereo unspecified)", "inhibition": "-11.4% (inactive)"}, {"smiles": "COc1cccc(CNC(=O)C2CCN(c3nn4c(=O)cc(C)nc4s3)CC2)c1", "inhibition": "-8.6% (inactive)"}, {"smiles": "COc1ccc(NC(=O)CSc2ccc3nnc(CCNC(=O)c4ccccc4)n3n2)cc1", "inhibition": "-4.5% (inactive)"}, {"smiles": "O=C(Cn1c2ccccc2c2nc3n(c(=O)c21)CCS3)N1CCCC1", "inhibition": "-3.8% (inactive)"}, {"smiles": "Cc1ccc(C(=O)O)cc1-c1ccc(/C=C2\\SC(=O)N(CC(=O)Nc3ccccc3)C2=O)o1", "inhibition": "45.6% (inactive)"}, {"smiles": "Cc1ccc(C)c(Nc2ccc3nonc3c2[N+](=O)[O-])c1", "inhibition": "-8.6% (inactive)"}, {"smiles": "O=C1CCCN1CCCNC(=S)Nc1ccc(F)cc1", "inhibition": "48.6% (inactive)"}, {"smiles": "CCC(Sc1nnc(-c2ccco2)n1C)C(=O)Nc1nnc(C)s1", "note": "(stereo unspecified)", "inhibition": "-1.6% (inactive)"}, {"smiles": "COc1ccc(/C=N/NC(=O)c2[nH]c3ccc(C)cc3c2-c2ccccc2)c(C(=O)O)c1OC", "inhibition": "6.7% (inactive)"}, {"smiles": "Nc1ccc2c(c1Cl)C(=O)c1ccc(N)c(Cl)c1C2=O", "inhibition": "99.8% (active)"}, {"smiles": "CC1(c2ccc3ccccc3c2)NC(=O)NC1=O", "note": "(stereo unspecified)", "inhibition": "-8.8% (inactive)"}, {"smiles": "CC(NC(=O)COc1ccc(/C=N/NC(=O)CO)cc1)c1ccccc1", "note": "(stereo unspecified)", "inhibition": "1.2% (inactive)"}, {"smiles": "O=C(CSc1nc(-c2ccccc2)nc2c1Cc1ccccc1O2)Nc1ccc(C(=O)O)cc1", "inhibition": "98.8% (active)"}, {"smiles": "CN(CCO)c1nc(N)c2c(N)nc3c(c2c1C#N)CC(=O)N3C1CCCC1", "inhibition": "2.2% (inactive)"}, {"smiles": "CC(C)(C)CC(=O)Nc1ccc(-c2nnc3n2CCCCC3)cc1", "inhibition": "27.9% (inactive)"}, {"smiles": "CC(C)(C)CN1CCC(Oc2cccc(C(=O)N3CCNC(=O)C3(C)C)c2)CC1", "inhibition": "6.9% (inactive)"}, {"smiles": "O=c1[nH]c2ccc(NS(=O)(=O)c3ccc(F)c(Cl)c3)cc2[nH]1", "inhibition": "-7.2% (inactive)"}, {"smiles": "COc1ccc(C(=O)CCC(=O)Nc2ccc(N3CCCCC3)cc2)cc1OC", "inhibition": "-1.2% (inactive)"}, {"smiles": "COc1ccccc1-c1nc2c3ccccc3nc(=S)n2[nH]1", "inhibition": "7.9% (inactive)"}, {"smiles": "O=C(Nc1ccncc1)c1cc(-c2ccccn2)nc2ccc(Br)cc12", "inhibition": "84.4% (active)"}, {"smiles": "Cc1ccc2oc(C(=O)N3CCN(C)C[C@@H]3C(C)C)c(C)c2c1", "inhibition": "-13.8% (inactive)"}, {"smiles": "N#Cc1c(N2CCCC(O)C2)nc(N)c2c(N)nc3c(c12)CC(=O)N3C12CC3CC(CC(C3)C1)C2", "note": "(stereo unspecified)", "inhibition": "-7.9% (inactive)"}, {"smiles": "CC(C)OC(=O)CCCNc1ccc([N+](=O)[O-])cc1[N+](=O)[O-]", "inhibition": "5.9% (inactive)"}, {"smiles": "CCCc1cc(SCC(=O)Nc2c(C)n(C)n(-c3ccccc3)c2=O)n2c(nc3ccccc32)c1C#N", "inhibition": "98.7% (active)"}, {"smiles": "CC(C)(C)c1ccc2c(c1)OC(C(=O)N/N=C\\c1ccc[nH]1)CO2", "note": "(stereo unspecified)", "inhibition": "6.8% (inactive)"}, {"smiles": "CCCN1CCN(CCNC(=O)Nc2cc(C)ccc2C)CC1", "inhibition": "-9.3% (inactive)"}, {"smiles": "CC(C)(C)c1cc(=O)n2[nH]c(N)nc2n1", "inhibition": "-15.2% (inactive)"}, {"smiles": "CCOc1ccccc1NC(=O)c1nnn(CC(=O)Nc2ccc3c(c2)OCO3)c1N", "inhibition": "-0.3% (inactive)"}, {"smiles": "COC(=O)c1ccc(CN2CCCC(CNC(=O)Cc3ccc(OC)cc3)C2)cc1", "note": "(stereo unspecified)", "inhibition": "-1% (inactive)"}, {"smiles": "COc1ccc(CN(C)C(=O)c2cccc(NS(=O)(=O)c3ccccc3)c2)cc1F", "inhibition": "6% (inactive)"}, {"smiles": "Cc1ccc(CNS(=O)(=O)c2c(C)[nH]c(=O)[nH]c2=O)cc1", "inhibition": "-4.8% (inactive)"}, {"smiles": "CCCn1c(C(O)c2ccc(OC)c(OC)c2)nc2ccccc21", "note": "(stereo unspecified)", "inhibition": "7% (inactive)"}, {"smiles": "COc1cc(Cl)ccc1OCc1cc(C(=O)NCC(C)c2ccccc2)no1", "note": "(stereo unspecified)", "inhibition": "11.7% (inactive)"}, {"smiles": "CCC(=O)N1CCc2cc(S(=O)(=O)NCCc3ccc(S(N)(=O)=O)cc3)ccc21", "inhibition": "0.3% (inactive)"}]}]}
